# Test results as given in publication PMC7862700, “An all-to-all approach to the identification of sequence-specific readers for epigenetic DNA modifications on cytosine”.
# Experiments:
# Test in all cases: DAPPL (digital affinity profiling via proximity ligation, sequencing); 10 mM Tris-HCl pH 7.5, 50 mM NaCl, 1 mM DTT, 4% glycerol, room temperature, 30 min; GST-TFs on glutathione beads, 16-mer random dsDNA library, 0.1% formaldehyde crosslink after washing; high values mean tight binding
# FLI1 = target: T1, FLI1 (Homo sapiens, UniProt Q01543 1-452); conditions: protein: recombinant; tags: N-terminal GST; dsDNA, one strand shown
# T1 sequence: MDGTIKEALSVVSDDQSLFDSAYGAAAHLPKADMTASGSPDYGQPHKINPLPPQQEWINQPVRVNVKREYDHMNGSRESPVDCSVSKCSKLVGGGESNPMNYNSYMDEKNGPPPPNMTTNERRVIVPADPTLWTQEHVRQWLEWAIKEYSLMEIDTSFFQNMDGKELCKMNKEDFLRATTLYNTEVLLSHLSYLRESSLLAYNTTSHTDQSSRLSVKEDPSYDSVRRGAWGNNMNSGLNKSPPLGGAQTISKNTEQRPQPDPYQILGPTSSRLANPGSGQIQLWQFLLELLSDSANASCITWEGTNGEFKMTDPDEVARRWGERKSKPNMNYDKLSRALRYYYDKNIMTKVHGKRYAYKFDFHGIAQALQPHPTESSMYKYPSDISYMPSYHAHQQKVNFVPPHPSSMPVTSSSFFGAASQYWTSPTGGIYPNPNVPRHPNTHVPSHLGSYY
# Outline: (§1)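 After expression in yeast as GST fusions, human transcription factors were bound to glutathione beads, DNA-barcoded and mixed with a tag-only sample. The pools were incubated with 200 nmole of a 16-mer random double-stranded DNA library in Tris/NaCl/DTT/glycerol buffer (30 min, room temperature), washed and crosslinked with 0.1% formaldehyde. Proximity ligation with BsaI/T4 ligase ran for 1 h at 37 °C, before PCR amplification and sequencing on an Illumina NextSeq500. Binding signal is a hexamer's read frequency for a factor divided by its frequency for the tag-only sample.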
# ELK1 = target: T2, ELK1 (Homo sapiens, UniProt P19419 1-428); conditions: protein: recombinant; tags: N-terminal GST; dsDNA, one strand shown
# T2 sequence: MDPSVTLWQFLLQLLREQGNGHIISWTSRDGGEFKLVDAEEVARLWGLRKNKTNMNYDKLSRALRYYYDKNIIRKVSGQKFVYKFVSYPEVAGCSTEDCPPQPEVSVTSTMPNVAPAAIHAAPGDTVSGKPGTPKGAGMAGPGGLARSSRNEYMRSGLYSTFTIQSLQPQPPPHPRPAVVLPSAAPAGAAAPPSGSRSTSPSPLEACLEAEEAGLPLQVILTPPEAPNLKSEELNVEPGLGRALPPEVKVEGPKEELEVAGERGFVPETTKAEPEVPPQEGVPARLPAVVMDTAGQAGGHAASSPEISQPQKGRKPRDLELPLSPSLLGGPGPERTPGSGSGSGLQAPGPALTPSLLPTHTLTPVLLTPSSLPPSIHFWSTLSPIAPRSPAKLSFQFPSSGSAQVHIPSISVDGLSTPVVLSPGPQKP
# Outline: as §1
# GABPA = target: T3, GABPA (Homo sapiens, UniProt Q06546 1-454); conditions: protein: recombinant; tags: N-terminal GST; dsDNA, one strand shown
# T3 sequence: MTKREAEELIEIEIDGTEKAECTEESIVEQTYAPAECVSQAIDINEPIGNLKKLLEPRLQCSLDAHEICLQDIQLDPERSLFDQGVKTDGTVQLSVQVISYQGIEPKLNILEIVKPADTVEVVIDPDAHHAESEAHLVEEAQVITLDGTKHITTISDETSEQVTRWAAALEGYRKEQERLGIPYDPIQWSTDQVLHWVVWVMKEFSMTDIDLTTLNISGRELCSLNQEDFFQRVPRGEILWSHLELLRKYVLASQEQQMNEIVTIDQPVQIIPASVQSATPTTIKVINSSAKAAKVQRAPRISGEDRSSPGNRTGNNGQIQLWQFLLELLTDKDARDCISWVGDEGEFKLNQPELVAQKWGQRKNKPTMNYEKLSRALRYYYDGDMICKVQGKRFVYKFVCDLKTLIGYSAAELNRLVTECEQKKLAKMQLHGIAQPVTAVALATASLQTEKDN
# Outline: as §1
# ERG = target: T4, ERG (Homo sapiens, UniProt P11308 1-479); conditions: protein: recombinant; tags: N-terminal GST; dsDNA, one strand shown
# T4 sequence: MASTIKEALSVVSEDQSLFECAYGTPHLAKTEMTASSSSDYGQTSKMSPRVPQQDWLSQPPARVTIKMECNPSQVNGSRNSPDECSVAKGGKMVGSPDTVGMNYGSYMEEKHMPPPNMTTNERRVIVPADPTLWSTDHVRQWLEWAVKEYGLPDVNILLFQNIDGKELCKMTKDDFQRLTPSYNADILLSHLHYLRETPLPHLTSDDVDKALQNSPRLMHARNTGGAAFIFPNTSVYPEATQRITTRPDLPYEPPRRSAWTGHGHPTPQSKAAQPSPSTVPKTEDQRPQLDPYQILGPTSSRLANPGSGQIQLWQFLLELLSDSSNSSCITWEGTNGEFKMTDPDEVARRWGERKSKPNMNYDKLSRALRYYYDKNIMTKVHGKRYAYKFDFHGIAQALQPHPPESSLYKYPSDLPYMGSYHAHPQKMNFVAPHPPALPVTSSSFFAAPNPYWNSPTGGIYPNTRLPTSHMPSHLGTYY
# Outline: as §1
# ELF1 = ELF1 (Homo sapiens, UniProt P32519 1-619); conditions: protein: recombinant; tags: N-terminal GST; dsDNA, one strand shown
# Outline: as §1
# EHF = target: T5, EHF (Homo sapiens, UniProt Q9NZC4 1-300); conditions: protein: recombinant; tags: N-terminal GST; dsDNA, one strand shown
# T5 sequence: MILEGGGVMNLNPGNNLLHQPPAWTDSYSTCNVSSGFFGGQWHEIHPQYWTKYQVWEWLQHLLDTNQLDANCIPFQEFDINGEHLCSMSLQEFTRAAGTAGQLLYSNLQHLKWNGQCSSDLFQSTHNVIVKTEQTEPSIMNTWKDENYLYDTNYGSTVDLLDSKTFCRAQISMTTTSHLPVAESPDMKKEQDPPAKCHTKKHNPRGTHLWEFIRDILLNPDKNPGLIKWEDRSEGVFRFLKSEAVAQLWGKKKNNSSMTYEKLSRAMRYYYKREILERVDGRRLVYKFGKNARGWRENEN
# Outline: as §1
# SPI1 = SPI1 (Homo sapiens, UniProt P17947 1-270); conditions: protein: recombinant; tags: N-terminal GST; dsDNA, one strand shown
# Outline: as §1
# SPIB = SPIB (Homo sapiens, UniProt Q01892 1-262); conditions: protein: recombinant; tags: N-terminal GST; dsDNA, one strand shown
# Outline: as §1
# ELK3 = target: T6, ELK3 (Homo sapiens, UniProt P41970 1-407); conditions: protein: recombinant; tags: N-terminal GST; dsDNA, one strand shown
# T6 sequence: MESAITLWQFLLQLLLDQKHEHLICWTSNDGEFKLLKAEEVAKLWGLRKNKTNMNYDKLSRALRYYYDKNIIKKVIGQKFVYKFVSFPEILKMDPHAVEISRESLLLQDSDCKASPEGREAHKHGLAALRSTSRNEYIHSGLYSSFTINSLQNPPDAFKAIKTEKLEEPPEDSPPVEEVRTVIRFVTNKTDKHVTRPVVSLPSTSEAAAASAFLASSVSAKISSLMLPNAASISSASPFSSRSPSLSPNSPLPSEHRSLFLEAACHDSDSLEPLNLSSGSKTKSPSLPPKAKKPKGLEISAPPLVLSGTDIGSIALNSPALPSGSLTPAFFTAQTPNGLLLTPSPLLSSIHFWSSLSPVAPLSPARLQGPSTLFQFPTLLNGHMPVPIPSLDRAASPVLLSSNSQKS
# Outline: as §1
# FEV = target: T7, FEV (Homo sapiens, UniProt Q99581 1-238); conditions: protein: recombinant; tags: N-terminal GST; dsDNA, one strand shown
# T7 sequence: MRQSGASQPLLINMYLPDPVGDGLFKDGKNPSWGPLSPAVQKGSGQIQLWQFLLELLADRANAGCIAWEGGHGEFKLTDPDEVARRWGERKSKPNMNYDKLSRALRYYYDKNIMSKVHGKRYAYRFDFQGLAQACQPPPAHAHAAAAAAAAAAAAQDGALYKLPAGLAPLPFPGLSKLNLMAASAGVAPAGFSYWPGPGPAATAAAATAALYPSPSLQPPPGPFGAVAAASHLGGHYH
# Outline: as §1
# ETV5 = ETV5 (Homo sapiens, UniProt P41161 1-510); conditions: protein: recombinant; tags: N-terminal GST; dsDNA, one strand shown
# Outline: as §1
# HSF1 = HSF1 (Homo sapiens, UniProt Q00613 1-529); conditions: protein: recombinant; tags: N-terminal GST; chain copies: 3; dsDNA, one strand shown
# Outline: as §1
# SPIC = target: T8, SPIC (Homo sapiens, UniProt Q8N5J4 1-248); conditions: protein: recombinant; tags: N-terminal GST; dsDNA, one strand shown
# T8 sequence: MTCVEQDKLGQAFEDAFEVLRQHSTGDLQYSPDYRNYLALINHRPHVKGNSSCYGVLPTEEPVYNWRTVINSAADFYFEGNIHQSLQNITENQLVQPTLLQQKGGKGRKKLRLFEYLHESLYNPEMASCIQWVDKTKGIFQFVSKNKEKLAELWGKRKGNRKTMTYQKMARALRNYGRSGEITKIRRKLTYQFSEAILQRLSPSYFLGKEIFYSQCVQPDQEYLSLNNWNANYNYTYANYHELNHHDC
# Outline: as §1
# ELF4 = ELF4 (Homo sapiens, UniProt Q99607 1-663); conditions: protein: recombinant; tags: N-terminal GST; dsDNA, one strand shown
# Outline: as §1
# ELK4 = target: T9, ELK4 (Homo sapiens, UniProt P28324-2 1-405); conditions: protein: recombinant; tags: N-terminal GST; dsDNA, one strand shown
# T9 sequence: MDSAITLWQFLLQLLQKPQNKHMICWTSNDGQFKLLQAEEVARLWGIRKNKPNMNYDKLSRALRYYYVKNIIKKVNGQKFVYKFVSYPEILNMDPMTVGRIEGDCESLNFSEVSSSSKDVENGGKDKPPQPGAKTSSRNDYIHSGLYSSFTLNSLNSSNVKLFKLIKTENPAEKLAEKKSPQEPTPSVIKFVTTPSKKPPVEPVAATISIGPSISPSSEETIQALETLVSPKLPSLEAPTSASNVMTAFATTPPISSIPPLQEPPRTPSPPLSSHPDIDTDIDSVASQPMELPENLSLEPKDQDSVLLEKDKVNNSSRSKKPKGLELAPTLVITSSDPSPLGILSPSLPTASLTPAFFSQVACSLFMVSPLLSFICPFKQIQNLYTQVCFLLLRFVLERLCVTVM
# Outline: as §1
# ETV2 = target: T10, ETV2 (Homo sapiens, UniProt O00321 1-342); conditions: protein: recombinant; tags: N-terminal GST; dsDNA, one strand shown
# T10 sequence: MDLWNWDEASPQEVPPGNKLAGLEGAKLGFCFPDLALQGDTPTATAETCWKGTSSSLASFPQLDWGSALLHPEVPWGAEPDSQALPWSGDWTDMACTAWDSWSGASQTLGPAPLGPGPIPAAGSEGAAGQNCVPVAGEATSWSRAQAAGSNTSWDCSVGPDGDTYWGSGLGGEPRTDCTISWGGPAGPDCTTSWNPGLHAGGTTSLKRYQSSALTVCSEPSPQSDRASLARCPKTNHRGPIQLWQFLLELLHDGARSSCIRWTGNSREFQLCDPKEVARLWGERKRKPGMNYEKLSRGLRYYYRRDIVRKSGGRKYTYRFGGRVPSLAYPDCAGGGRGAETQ
# Outline: as §1
# ELF3 = target: T11, ELF3 (Homo sapiens, UniProt P78545 1-371); conditions: protein: recombinant; tags: N-terminal GST; dsDNA, one strand shown
# T11 sequence: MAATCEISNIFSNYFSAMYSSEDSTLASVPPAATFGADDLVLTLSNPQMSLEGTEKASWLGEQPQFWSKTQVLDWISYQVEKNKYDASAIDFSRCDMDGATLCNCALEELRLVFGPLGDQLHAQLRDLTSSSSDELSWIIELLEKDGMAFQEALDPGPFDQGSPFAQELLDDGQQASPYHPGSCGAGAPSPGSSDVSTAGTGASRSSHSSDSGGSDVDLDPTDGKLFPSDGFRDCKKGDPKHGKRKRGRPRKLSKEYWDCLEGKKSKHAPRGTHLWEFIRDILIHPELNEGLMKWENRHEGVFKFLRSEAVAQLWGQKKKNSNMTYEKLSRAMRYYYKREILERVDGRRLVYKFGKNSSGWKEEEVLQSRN
# Outline: as §1
# CRX = CRX (Homo sapiens, UniProt O43186 1-299); conditions: protein: recombinant; tags: N-terminal GST; dsDNA, one strand shown
# Outline: as §1
# ETV1 = ETV1 (Homo sapiens, UniProt P50549 1-477); conditions: protein: recombinant; tags: N-terminal GST; dsDNA, one strand shown
# Outline: as §1
# Chain of ETV1 (P50549 whole entry): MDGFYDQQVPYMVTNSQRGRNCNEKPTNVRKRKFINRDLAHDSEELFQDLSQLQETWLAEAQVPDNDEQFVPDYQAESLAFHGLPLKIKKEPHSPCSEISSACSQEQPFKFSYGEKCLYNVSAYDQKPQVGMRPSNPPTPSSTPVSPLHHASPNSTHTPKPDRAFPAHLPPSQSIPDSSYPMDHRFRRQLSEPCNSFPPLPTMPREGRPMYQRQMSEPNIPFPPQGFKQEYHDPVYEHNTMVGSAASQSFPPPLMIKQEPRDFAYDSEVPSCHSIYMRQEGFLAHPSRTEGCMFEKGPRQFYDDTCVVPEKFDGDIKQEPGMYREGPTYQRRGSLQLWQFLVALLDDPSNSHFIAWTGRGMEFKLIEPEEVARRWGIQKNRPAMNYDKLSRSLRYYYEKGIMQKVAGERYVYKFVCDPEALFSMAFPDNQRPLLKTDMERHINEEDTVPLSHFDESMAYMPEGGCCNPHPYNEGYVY
# Chain of HSF1 (Q00613 whole entry): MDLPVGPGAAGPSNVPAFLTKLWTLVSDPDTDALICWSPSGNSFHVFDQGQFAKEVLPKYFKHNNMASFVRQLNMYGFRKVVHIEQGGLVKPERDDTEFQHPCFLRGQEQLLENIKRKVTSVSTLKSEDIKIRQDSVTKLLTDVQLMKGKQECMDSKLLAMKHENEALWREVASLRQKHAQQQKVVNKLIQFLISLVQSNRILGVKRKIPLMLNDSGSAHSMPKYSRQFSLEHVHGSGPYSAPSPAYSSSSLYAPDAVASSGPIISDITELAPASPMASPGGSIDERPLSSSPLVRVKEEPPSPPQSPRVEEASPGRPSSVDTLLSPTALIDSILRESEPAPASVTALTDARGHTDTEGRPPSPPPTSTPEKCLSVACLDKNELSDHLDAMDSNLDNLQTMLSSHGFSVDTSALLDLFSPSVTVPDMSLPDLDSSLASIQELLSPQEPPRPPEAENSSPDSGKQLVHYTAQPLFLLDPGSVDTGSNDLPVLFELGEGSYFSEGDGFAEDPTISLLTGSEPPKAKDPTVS
# Chain of ETV5 (P41161 whole entry): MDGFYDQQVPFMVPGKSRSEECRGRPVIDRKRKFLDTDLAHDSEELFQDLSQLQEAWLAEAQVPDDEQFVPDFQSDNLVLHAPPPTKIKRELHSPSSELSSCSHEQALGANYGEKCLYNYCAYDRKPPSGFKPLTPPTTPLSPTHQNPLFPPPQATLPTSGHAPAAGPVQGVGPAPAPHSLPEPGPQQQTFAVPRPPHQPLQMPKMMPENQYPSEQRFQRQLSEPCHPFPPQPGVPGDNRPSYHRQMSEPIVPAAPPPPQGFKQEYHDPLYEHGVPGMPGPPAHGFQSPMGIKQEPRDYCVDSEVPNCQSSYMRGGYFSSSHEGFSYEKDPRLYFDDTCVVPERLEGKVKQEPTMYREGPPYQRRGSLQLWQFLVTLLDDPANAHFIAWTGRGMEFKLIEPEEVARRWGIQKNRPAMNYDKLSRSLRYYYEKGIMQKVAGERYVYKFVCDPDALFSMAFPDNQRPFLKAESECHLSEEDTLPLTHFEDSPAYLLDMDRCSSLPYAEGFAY
# Chain of CRX (O43186 whole entry): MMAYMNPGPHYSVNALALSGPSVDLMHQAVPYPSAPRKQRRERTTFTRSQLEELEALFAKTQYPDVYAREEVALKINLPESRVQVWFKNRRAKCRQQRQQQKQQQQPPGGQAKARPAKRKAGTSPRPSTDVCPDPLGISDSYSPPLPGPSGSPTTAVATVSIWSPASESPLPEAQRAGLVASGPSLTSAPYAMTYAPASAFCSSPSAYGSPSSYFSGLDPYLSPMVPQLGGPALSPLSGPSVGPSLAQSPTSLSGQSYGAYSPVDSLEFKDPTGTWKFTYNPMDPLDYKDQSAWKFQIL
# Chain of SPIB (Q01892 whole entry): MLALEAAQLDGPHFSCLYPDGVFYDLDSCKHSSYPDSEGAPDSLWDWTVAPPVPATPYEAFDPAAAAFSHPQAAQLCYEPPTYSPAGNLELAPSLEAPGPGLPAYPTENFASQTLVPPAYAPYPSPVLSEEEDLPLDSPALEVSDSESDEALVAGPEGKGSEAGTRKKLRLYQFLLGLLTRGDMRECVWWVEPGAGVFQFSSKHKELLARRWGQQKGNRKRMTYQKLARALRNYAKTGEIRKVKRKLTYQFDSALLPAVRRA
# Chain of ELF1 (P32519 whole entry): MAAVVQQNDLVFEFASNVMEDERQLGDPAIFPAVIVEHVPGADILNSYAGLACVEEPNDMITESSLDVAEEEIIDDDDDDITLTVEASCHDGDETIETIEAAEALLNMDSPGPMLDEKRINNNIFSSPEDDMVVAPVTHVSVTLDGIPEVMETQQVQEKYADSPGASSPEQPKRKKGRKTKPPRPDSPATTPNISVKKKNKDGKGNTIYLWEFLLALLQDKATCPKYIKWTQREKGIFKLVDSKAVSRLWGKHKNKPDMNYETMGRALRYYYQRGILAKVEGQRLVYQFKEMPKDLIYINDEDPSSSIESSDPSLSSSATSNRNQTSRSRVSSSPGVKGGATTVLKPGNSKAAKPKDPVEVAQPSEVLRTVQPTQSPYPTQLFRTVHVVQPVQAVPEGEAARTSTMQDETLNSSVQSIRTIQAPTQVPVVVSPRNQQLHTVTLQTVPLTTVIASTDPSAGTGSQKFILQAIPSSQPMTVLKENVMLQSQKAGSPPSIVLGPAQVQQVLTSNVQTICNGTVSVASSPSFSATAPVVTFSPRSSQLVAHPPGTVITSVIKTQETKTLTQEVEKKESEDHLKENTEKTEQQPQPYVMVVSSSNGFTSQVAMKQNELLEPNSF
# Chain of ELF4 (Q99607 whole entry): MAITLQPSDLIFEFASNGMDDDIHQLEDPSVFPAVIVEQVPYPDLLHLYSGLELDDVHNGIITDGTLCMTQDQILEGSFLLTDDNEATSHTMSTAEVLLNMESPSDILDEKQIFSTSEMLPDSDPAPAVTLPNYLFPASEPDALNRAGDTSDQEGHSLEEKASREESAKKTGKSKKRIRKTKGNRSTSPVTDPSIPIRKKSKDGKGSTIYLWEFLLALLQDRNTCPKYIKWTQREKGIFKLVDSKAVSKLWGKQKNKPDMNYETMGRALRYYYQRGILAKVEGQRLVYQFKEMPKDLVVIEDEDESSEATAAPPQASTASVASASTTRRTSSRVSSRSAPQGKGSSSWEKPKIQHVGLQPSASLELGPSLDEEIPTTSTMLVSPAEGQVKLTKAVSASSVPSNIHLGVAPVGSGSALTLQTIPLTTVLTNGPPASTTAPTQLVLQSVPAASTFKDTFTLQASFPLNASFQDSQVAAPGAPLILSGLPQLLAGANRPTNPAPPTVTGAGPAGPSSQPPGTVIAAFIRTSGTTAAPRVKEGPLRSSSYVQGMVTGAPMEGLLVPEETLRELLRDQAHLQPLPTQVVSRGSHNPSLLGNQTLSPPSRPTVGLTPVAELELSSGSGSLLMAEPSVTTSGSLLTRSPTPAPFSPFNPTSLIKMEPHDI
sequence,measurement,setting,value
ATATAG,binding signal,FLI1,"1.15 fold enrichment (6-mer frequency, TF over GST control)"
same,binding signal,ELK1,"1.17 fold enrichment (6-mer frequency, TF over GST control)"
same,binding signal,GABPA,"1.29 fold enrichment (6-mer frequency, TF over GST control)"
same,binding signal,ERG,"1.19 fold enrichment (6-mer frequency, TF over GST control)"
same,binding signal,ELF1,"1.17 fold enrichment (6-mer frequency, TF over GST control)"
same,binding signal,EHF,"1.22 fold enrichment (6-mer frequency, TF over GST control)"
same,binding signal,SPI1,"1.2 fold enrichment (6-mer frequency, TF over GST control)"
same,binding signal,SPIB,"1.2 fold enrichment (6-mer frequency, TF over GST control)"
same,binding signal,ELK3,"1.23 fold enrichment (6-mer frequency, TF over GST control)"
same,binding signal,FEV,"1.1 fold enrichment (6-mer frequency, TF over GST control)"
same,binding signal,ETV5,"1.24 fold enrichment (6-mer frequency, TF over GST control)"
same,binding signal,HSF1,"1.19 fold enrichment (6-mer frequency, TF over GST control)"
same,binding signal,SPIC,"1.2 fold enrichment (6-mer frequency, TF over GST control)"
same,binding signal,ELF4,"1.09 fold enrichment (6-mer frequency, TF over GST control)"
same,binding signal,ELK4,"1.19 fold enrichment (6-mer frequency, TF over GST control)"
same,binding signal,ETV2,"1.07 fold enrichment (6-mer frequency, TF over GST control)"
same,binding signal,ELF3,"1.28 fold enrichment (6-mer frequency, TF over GST control)"
same,binding signal,CRX,"1.26 fold enrichment (6-mer frequency, TF over GST control)"
same,binding signal,ETV1,"1.17 fold enrichment (6-mer frequency, TF over GST control)"
